Positions count from the first letter of the chain named.

Common to all, as to assay: PBM; 200 nM protein, PBS
Common to all, as to conditions: dsDNA, one strand shown

In test [1] the target is T1, VENTX (Homo sapiens, UniProt O95231 78-163, R121Q).
T1 sequence: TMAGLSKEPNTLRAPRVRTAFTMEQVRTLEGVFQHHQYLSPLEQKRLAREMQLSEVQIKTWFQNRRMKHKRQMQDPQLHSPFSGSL

In test [2] the target is HOXC9 (Homo sapiens, UniProt P31274 178-260, K195R).
Test [3] concerns the target T2, VENTX (Homo sapiens, UniProt O95231 78-163).
T2 sequence: T1 sequence with Q44R

The target of test [4] is T3, VENTX (Homo sapiens, UniProt O95231 78-163, Y115F).
T3 sequence: T1 sequence with Y38F, Q44R

In test [5] the target is HOXC9 (Homo sapiens, UniProt P31274 178-260).
Sequence of HOXC9 (Homo sapiens, UniProt P31274 178-260) (P31274 178-260): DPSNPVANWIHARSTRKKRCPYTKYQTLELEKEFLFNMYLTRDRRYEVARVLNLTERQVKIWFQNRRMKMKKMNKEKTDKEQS
For test [6], the target named is HOXD13 (Homo sapiens, UniProt P35453 263-343, T313R).
Sequence of HOXD13 (Homo sapiens, UniProt P35453 263-343, T313R) (P35453 263-343 T313R): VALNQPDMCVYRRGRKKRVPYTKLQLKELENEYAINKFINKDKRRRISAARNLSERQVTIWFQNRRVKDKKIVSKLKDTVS
Test [7] concerns the target HOXC9 (Homo sapiens, UniProt P31274 178-260, R193K).
Test [8] deals with HOXD13 (Homo sapiens, UniProt P35453 263-343).
Sequence of HOXD13 (Homo sapiens, UniProt P35453 263-343) (P35453 263-343): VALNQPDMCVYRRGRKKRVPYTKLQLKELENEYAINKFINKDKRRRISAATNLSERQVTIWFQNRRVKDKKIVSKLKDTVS
The target of test [9] is HOXD13 (Homo sapiens, UniProt P35453 263-343, T313A).
Sequence of HOXD13 (Homo sapiens, UniProt P35453 263-343, T313A) (P35453 263-343 T313A): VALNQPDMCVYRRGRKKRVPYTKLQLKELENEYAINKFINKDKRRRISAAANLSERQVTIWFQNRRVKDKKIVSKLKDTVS
Test [10] has as its target HOXC9 (Homo sapiens, UniProt P31274 178-260, R222W).
The target in test [11] is T4, SIX6 (Homo sapiens, UniProt O95475 114-200, L167I).
T4 sequence: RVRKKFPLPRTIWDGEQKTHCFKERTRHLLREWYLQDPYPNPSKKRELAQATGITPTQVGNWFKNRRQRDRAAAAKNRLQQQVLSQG

Test [12] concerns the target T5, SIX6 (Homo sapiens, UniProt O95475 114-200, L143V).
T5 sequence: T4 sequence with L30V, I54L

Test [13] has as its target T6, SIX6 (Homo sapiens, UniProt O95475 114-200, H141N).
T6 sequence: T4 sequence with H28N, I54L

Test [14] addresses T7, SIX6 (Homo sapiens, UniProt O95475 114-200, T165P).
T7 sequence: T4 sequence with T52P, I54L

The target in test [15] is T8, SIX6 (Homo sapiens, UniProt O95475 114-200, L167M).
T8 sequence: T4 sequence with I54M

The target in test [16] is T9, SIX6 (Homo sapiens, UniProt O95475 114-200, L143M).
T9 sequence: T4 sequence with L30M, I54L

Test [17] concerns the target T10, SIX6 (Homo sapiens, UniProt O95475 114-200, L143I).
T10 sequence: T4 sequence with L30I, I54L

The target of test [18] is T11, SIX6 (Homo sapiens, UniProt O95475 114-200, T165G).
T11 sequence: T4 sequence with T52G, I54L

Test [19] deals with T12, SIX6 (Homo sapiens, UniProt O95475 114-200, T139Q).
T12 sequence: T4 sequence with T26Q, I54L

Test [20] has as its target T13, SIX6 (Homo sapiens, UniProt O95475 114-200, T165A).
T13 sequence: T4 sequence with T52A, I54L

Test [21] concerns the target T14, SIX6 (Homo sapiens, UniProt O95475 114-200, L167V).
T14 sequence: T4 sequence with I54V

The target of test [22] is T15, SIX6 (Homo sapiens, UniProt O95475 114-200).
T15 sequence: T4 sequence with I54L

For test [23], the target named is T16, SIX6 (Homo sapiens, UniProt O95475 114-200, T165I).
T16 sequence: T4 sequence with T52I, I54L

Test [24] concerns the target HOXA4 (Homo sapiens, UniProt Q00056 201-287, W262R).
In test [25] the target is ALX4 (Homo sapiens, UniProt Q9H161 200-286).
Sequence of ALX4 (Homo sapiens, UniProt Q9H161 200-286) (Q9H161 200-286): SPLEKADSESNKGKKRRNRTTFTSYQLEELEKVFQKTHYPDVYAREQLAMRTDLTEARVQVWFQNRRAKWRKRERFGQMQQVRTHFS
Test [26] deals with ALX4 (Homo sapiens, UniProt Q9H161 200-286, Q225E).
Sequence of ALX4 (Homo sapiens, UniProt Q9H161 200-286, Q225E) (Q9H161 200-286 Q225E): as the sequence (Q9H161 200-286) above, with Q26E counted along it
Test [27] deals with HOXA4 (Homo sapiens, UniProt Q00056 201-287, R217L).
Sequence of HOXA4 (Homo sapiens, UniProt Q00056 201-287, R217L) (Q00056 201-287 R217L): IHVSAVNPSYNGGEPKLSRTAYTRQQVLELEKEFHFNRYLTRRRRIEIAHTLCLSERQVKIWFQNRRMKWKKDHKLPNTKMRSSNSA
Test [28] addresses T17, NKX2-6 (Homo sapiens, UniProt A6NCS4 118-204).
T17 sequence: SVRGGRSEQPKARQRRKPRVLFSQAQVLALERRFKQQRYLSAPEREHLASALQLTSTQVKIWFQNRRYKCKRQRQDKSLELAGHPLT

Test [29] concerns the target HOXA4 (Homo sapiens, UniProt Q00056 201-287).
The target in test [30] is T18, NKX2-6 (Homo sapiens, UniProt A6NCS4 118-204, F151L).
T18 sequence: T17 sequence with F34L

Test [31] addresses HOXA4 (Homo sapiens, UniProt Q00056 201-287, W262F).

Sequence of HOXC9 (Homo sapiens, UniProt P31274 178-260, K195R) (P31274 178-260 K195R): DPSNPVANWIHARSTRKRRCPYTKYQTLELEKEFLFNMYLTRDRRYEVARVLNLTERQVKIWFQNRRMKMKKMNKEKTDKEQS
Sequence of HOXC9 (Homo sapiens, UniProt P31274 178-260, R193K) (P31274 178-260 R193K): as the sequence (P31274 178-260) above, with R16K counted along it
Sequence of HOXC9 (Homo sapiens, UniProt P31274 178-260, R222W) (P31274 178-260 R222W): as the sequence (P31274 178-260) above, with R45W counted along it
Sequence of HOXA4 (Homo sapiens, UniProt Q00056 201-287, W262F) (Q00056 201-287 W262F): as the sequence (Q00056 201-287 R217L) above, with L17R, W62F counted along it
Sequence of HOXA4 (Homo sapiens, UniProt Q00056 201-287, W262R) (Q00056 201-287 W262R): as the sequence (Q00056 201-287 R217L) above, with L17R, W62R counted along it
Sequence of HOXA4 (Homo sapiens, UniProt Q00056 201-287) (Q00056 201-287): as the sequence (Q00056 201-287 R217L) above, with L17R counted along it

In the case of CCCCTCCC, the binding signal is 8.02 upbm affinity estimate (log intensity, higher = more binding, comparable within an allelic series) in test [1]; 9.65 upbm affinity estimate (log intensity, higher = more binding, comparable within an allelic series) in test [2]; 7.87 upbm affinity estimate (log intensity, higher = more binding, comparable within an allelic series) in [3]; 8.02 upbm affinity estimate (log intensity, higher = more binding, comparable within an allelic series) in [4]; 9.76 upbm affinity estimate (log intensity, higher = more binding, comparable within an allelic series) in test [5]; 9.44 upbm affinity estimate (log intensity, higher = more binding, comparable within an allelic series) in test [6]. The binding signal in [7] is 9.62 upbm affinity estimate (log intensity, higher = more binding, comparable within an allelic series); in test [8], 9.54 upbm affinity estimate (log intensity, higher = more binding, comparable within an allelic series); in test [9] it was 9.62 upbm affinity estimate (log intensity, higher = more binding, comparable within an allelic series); in test [10], 9.53 upbm affinity estimate (log intensity, higher = more binding, comparable within an allelic series).
ACCATTAG: the binding signal in test [1] was 11.7 upbm affinity estimate (log intensity, higher = more binding, comparable within an allelic series).
On to AATGATAC, for which the binding signal in test [1] is 9.95 upbm affinity estimate (log intensity, higher = more binding, comparable within an allelic series); in test [11], 11.5 upbm affinity estimate (log intensity, higher = more binding, comparable within an allelic series); in test [3] it was 10.2 upbm affinity estimate (log intensity, higher = more binding, comparable within an allelic series); in [12], 10.6 upbm affinity estimate (log intensity, higher = more binding, comparable within an allelic series); in test [13] it was 11.5 upbm affinity estimate (log intensity, higher = more binding, comparable within an allelic series); in [14], 10.1 upbm affinity estimate (log intensity, higher = more binding, comparable within an allelic series). The binding signal is 9.98 upbm affinity estimate (log intensity, higher = more binding, comparable within an allelic series) in test [4]; 11 upbm affinity estimate (log intensity, higher = more binding, comparable within an allelic series) in test [15]; 11.3 upbm affinity estimate (log intensity, higher = more binding, comparable within an allelic series) in test [16]; 10.6 upbm affinity estimate (log intensity, higher = more binding, comparable within an allelic series) in test [17]; 11.5 upbm affinity estimate (log intensity, higher = more binding, comparable within an allelic series) in [18]; 11.3 upbm affinity estimate (log intensity, higher = more binding, comparable within an allelic series) in test [19]. Further, the binding signal in test [20] was 11.4 upbm affinity estimate (log intensity, higher = more binding, comparable within an allelic series); in [21] it was 11.3 upbm affinity estimate (log intensity, higher = more binding, comparable within an allelic series); in test [22], 11.2 upbm affinity estimate (log intensity, higher = more binding, comparable within an allelic series); in test [23], 11.3 upbm affinity estimate (log intensity, higher = more binding, comparable within an allelic series).
With CCCCATGC, the binding signal in test [1] is 8.07 upbm affinity estimate (log intensity, higher = more binding, comparable within an allelic series); in test [2] it was 9.5 upbm affinity estimate (log intensity, higher = more binding, comparable within an allelic series); in test [3] it was 8.26 upbm affinity estimate (log intensity, higher = more binding, comparable within an allelic series); in test [4], 8.2 upbm affinity estimate (log intensity, higher = more binding, comparable within an allelic series); in [5], 9.6 upbm affinity estimate (log intensity, higher = more binding, comparable within an allelic series); in test [7], 9.46 upbm affinity estimate (log intensity, higher = more binding, comparable within an allelic series). In test [10], the binding signal is 9.63 upbm affinity estimate (log intensity, higher = more binding, comparable within an allelic series).
Turning to CGGAGGGA, the binding signal in test [1] was 8.11 upbm affinity estimate (log intensity, higher = more binding, comparable within an allelic series); in test [24] it was 9.84 upbm affinity estimate (log intensity, higher = more binding, comparable within an allelic series); in [2], 9.42 upbm affinity estimate (log intensity, higher = more binding, comparable within an allelic series); in [3], 7.97 upbm affinity estimate (log intensity, higher = more binding, comparable within an allelic series); in [25], 7.87 upbm affinity estimate (log intensity, higher = more binding, comparable within an allelic series); in test [4], 8.17 upbm affinity estimate (log intensity, higher = more binding, comparable within an allelic series). Besides, the binding signal in test [26] is 8.03 upbm affinity estimate (log intensity, higher = more binding, comparable within an allelic series); in test [27] it was 9.72 upbm affinity estimate (log intensity, higher = more binding, comparable within an allelic series); in test [5], 9.45 upbm affinity estimate (log intensity, higher = more binding, comparable within an allelic series); in [28], 9.02 upbm affinity estimate (log intensity, higher = more binding, comparable within an allelic series); in [7] it was 9.42 upbm affinity estimate (log intensity, higher = more binding, comparable within an allelic series); in test [29], 9.76 upbm affinity estimate (log intensity, higher = more binding, comparable within an allelic series). Besides, the binding signal in test [30] was 9.3 upbm affinity estimate (log intensity, higher = more binding, comparable within an allelic series); in test [10] it was 9.69 upbm affinity estimate (log intensity, higher = more binding, comparable within an allelic series); in test [31], 9.79 upbm affinity estimate (log intensity, higher = more binding, comparable within an allelic series).

The values above are taken from paper PMC11006913.
